This is part of a sample that, as a whole, favours compounds with a hit. Of some 83,000 tested, about 20% had one in any assay.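 96-well plates, one dose, 48 hours. Percent growth reported; active if below 10.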 Calls of active or inactive are those of the source.
tested on: HL-60(TB) leukemia; test: NCI-60 one-dose screen, 48 h (100 = growth as untreated, 0 = no growth, -100 = all killed); settings: 10 µM unless noted

**Q.** With NC(=O)c1ccc2c(c1)OCO2 as the compound, how does the growth read?
**A.** The growth was 103% (inactive).

**Q.** For CCCCC[C@H]1CC=C2C(=O)C(Cl)=C[C@@H]2CC=CCCCC(=O)O[C@@H](CCCCC)CC=C2C(=O)C(Cl)=C[C@@H]2CC=CCCCC(=O)O[C@@H](CCCCC)CC=C2C(=O)C(Cl)=C[C@@H]2CC=CCCCC(=O)O1, which growth is on record?
**A.** Its growth is 8.31% [8 µM] (active).

**Q.** For S=C1N(c2ccccc2)CN(C2CCCCC2)CN1c1ccccc1, which growth is on record?
**A.** Its growth is 96.1% (inactive).

**Q.** Which growth does the source give for COc1ccc(/C=C(\C#N)c2ccc(OC)cc2)cc1 here?
**A.** The growth was 50.9% (inactive).

**Q.** How did the growth turn out when OCCCc1n(Cc2ccc3ccccc3c2)c2ccccc2[n+]1Cc1ccc2ccccc2c1 was run?
**A.** Its growth is -43.5% (active).

**Q.** Which growth does the source give for OCc1cnc2ccccc2c1NC1CCCCCC1 here?
**A.** The growth was 88.5% (inactive).

**Q.** With CCNC(=O)Oc1ccc(/C(=C(/CC)Cc2ccccc2)c2ccc(OCCN3CCOCC3)cc2)cc1 as the compound, how does the growth read?
**A.** Its growth is 5.28% (active).

**Q.** Which growth does the source give for COc1ccc(N2CCN(c3nc(-c4cc(OC)c(OC)c(OC)c4)nc4ccccc34)CC2)cc1 here?
**A.** Its growth is 44.4% (inactive).

**Q.** How did the growth turn out when COc1ccc(-n2c(=O)n(-c3ccc(-c4nc5ccc(F)cc5s4)cc3)c(=O)c3cccnc32)cc1 was run?
**A.** Its growth is 102% (inactive).

**Q.** For CC(/C=C/c1ccccc1)=N/NC(=O)c1ccncc1, which growth is on record?
**A.** Its growth is 92.2% (inactive).

**Q.** For CN1CCN(C)c2cncc(Br)c2C1=O, which growth is on record?
**A.** The growth was 96.4% (inactive).

**Q.** How did the growth turn out when N#C/C(=C\c1ccc(Br)cc1)n1nnc2ccccc21 was run?
**A.** Its growth is 2.58% (active).

**Q.** How did the growth turn out when CC[C@H](C)C(=O)O[C@H]1CCC=C2C=C[C@H](C)[C@H](CC[C@@H]3CC=CC(=O)O3)[C@H]21 was run?
**A.** The growth was -0.21% (active).

**Q.** With COc1ccc(C/C(C)=C(\c2ccc(Cl)cc2)c2ccc(OCCCN(C)C)cc2)cc1 as the compound, how does the growth read?
**A.** The growth was 69.9% (inactive).

**Q.** For CN(C)CCOC(=O)Nc1ccccc1Cl, which growth is on record?
**A.** The growth was 112% (inactive).

**Q.** With C1=CC2=CC=C3C=CC=C4C(c5nc6c7ccccc7c7ccccc7c6[nH]5)=CC(=C1)C2C34 (stereo unspecified) as the compound, how does the growth read?
**A.** The growth was 111% (inactive).

**Q.** With O=C(CCSc1nnc2n(Cc3ccccc3)c(=O)c3c4c(sc3n12)CCCC4)N1CCN(c2ccccc2)CC1 as the compound, how does the growth read?
**A.** The growth was 106% (inactive).

**Q.** With Cc1cc(Cl)ccc1OC(C)C(=O)Nc1nnc(C2CC2)s1 (stereo unspecified) as the compound, how does the growth read?
**A.** Its growth is 108% (inactive).

**Q.** For COC(=O)/C=C/C(=O)c1cc(C)cc(C)c1O, which growth is on record?
**A.** Its growth is 86.6% (inactive).

**Q.** Which growth does the source give for CC(=O)Nc1ccc2c(c1)/C(=C\C=C/c1ccc([N+](C)(C)C)cc1)c1ccccc1-2 here?
**A.** The growth was 43.7% (inactive).

**Q.** With COc1ccc(-c2nc3ccccc3n3cccc23)cc1 as the compound, how does the growth read?
**A.** Its growth is 104% (inactive).

**Q.** For Cc1ccc(NC(=O)c2cc(NCc3cc(O)ccc3O)ccc2O)cc1, which growth is on record?
**A.** The growth was 16.1% (inactive).

**Q.** For Cc1ccc(Nc2nc(-c3ccc(F)cc3)c(C#N)c(=O)n2C)cc1, which growth is on record?
**A.** The growth was 90.1% (inactive).

**Q.** Which growth does the source give for COc1ccc2nc(-c3c(-c4ccccc4)nc4ncccn34)[nH]c2c1 here?
**A.** The growth was 98% (inactive).

**Q.** For O=C1/C(=C/c2ccc(Cl)cc2)CN(C(=O)CCN2CCC(=NO)CC2)C/C1=C\c1ccc(Cl)cc1, which growth is on record?
**A.** Its growth is -13% (active).

**Q.** Which growth does the source give for CC(=O)Nc1ccc([I+]c2ccc([N+](=O)[O-])cc2)cc1 here?
**A.** Its growth is 109% (inactive).
